Test results: PubChem BioAssay AID1159580 (chemical genetic matrix, 2015)
The campaign covered roughly 5,500 compounds. About 2,000 (36%) were called active. Roughly 18% stayed inconclusive and do not appear here. Cut-off read from the data, not from the text of the source: active = normalized growth mostly below about 0.91 (no sharp cut-off); inconclusive = no clear call, values can overlap the other calls; inactive = mostly above about 0.92. The list shows a part of the results.

Assay: chemical genetic growth profiling, strain panel (AID 1159580);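 note: tested at 20 µM; growth read once vehicle control cultures reached saturation at 30 °C; 1 = growth at the plate median or of vehicle wells; lower values mean less growth of the strain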
Conditions: growth OD
[1] = S. cerevisiae deletion strains, locus YDL101C, strain DUN1, hits give low values
[2] = S. cerevisiae deletion strains, locus YHR030C, strain SLT2, hits give low values
[3] = S. cerevisiae deletion strains, locus YAR019C, strain CDC15, hits give low values
[4] = S. cerevisiae deletion strains, locus YBL105C, strain PKC1, hits give low values
[5] = S. cerevisiae deletion strains, locus YBR135W, strain CKS1, hits give low values
[6] = S. cerevisiae deletion strains, locus YBR136W, strain MEC1, hits give low values
[7] = S. cerevisiae deletion strains, locus YBR160W, strain CDC28, hits give low values
[8] = S. cerevisiae deletion strains, locus YDL017W, strain CDC7, hits give low values
[9] = S. cerevisiae deletion strains, locus YDL028C, strain MPS1, hits give low values
[10] = S. cerevisiae deletion strains, locus YDL108W, strain KIN28, hits give low values
[11] = S. cerevisiae deletion strains, locus YDL132W, strain cdc53, hits give low values
[12] = S. cerevisiae deletion strains, locus YDL214C, strain PRR2, hits give low values
[13] = S. cerevisiae deletion strains, locus YDR052C, strain DBF4, hits give low values
[14] = S. cerevisiae deletion strains, locus YDR054C, strain cdc34, hits give low values
[15] = S. cerevisiae deletion strains, locus YDR226W, strain ADK1, hits give low values
[16] = S. cerevisiae deletion strains, locus YDR477W, strain SNF1, hits give low values
[17] = S. cerevisiae deletion strains, locus YER123W, strain YCK3, hits give low values
[18] = S. cerevisiae deletion strains, locus YER133W, strain GLC7, hits give low values
[19] = S. cerevisiae deletion strains, locus YFL009W, strain cdc4, hits give low values
[20] = S. cerevisiae deletion strains, locus YFL029C, strain CAK1, hits give low values
[21] = S. cerevisiae deletion strains, locus YFR003C, strain YPI1, hits give low values
[22] = S. cerevisiae deletion strains, locus YFR019W, strain FAB1, hits give low values
[23] = S. cerevisiae deletion strains, locus YFR028C, strain CDC14, hits give low values
[24] = S. cerevisiae deletion strains, locus YGR040W, strain KSS1, hits give low values
[25] = S. cerevisiae deletion strains, locus YGR052W, strain FMP48, hits give low values
[26] = S. cerevisiae deletion strains, locus YGR092W, strain DBF2, hits give low values
[27] = S. cerevisiae deletion strains, locus YHR079C, strain IRE1, hits give low values
[28] = S. cerevisiae deletion strains, locus YHR082C, strain KSP1, hits give low values
[29] = S. cerevisiae deletion strains, locus YHR205W, strain SCH9, hits give low values
[30] = S. cerevisiae deletion strains, locus YIL147C, strain SLN1, hits give low values
[31] = S. cerevisiae deletion strains, locus YJL095W, strain BCK1, hits give low values
[32] = S. cerevisiae deletion strains, locus YJL128C, strain PBS2, hits give low values
[33] = S. cerevisiae deletion strains, locus YJL157C, strain FAR1, hits give low values
[34] = S. cerevisiae deletion strains, locus YJR016C, strain ILV3, hits give low values
[35] = S. cerevisiae deletion strains, locus YJR066W, strain TOR1 (second series), hits give low values
[36] = S. cerevisiae deletion strains, locus YJR066W, strain TOR1, hits give low values
[37] = S. cerevisiae deletion strains, locus YKL048C, strain ELM1, hits give low values
[38] = S. cerevisiae deletion strains, locus YKL067W, strain YNK1, hits give low values
[39] = S. cerevisiae deletion strains, locus YKL101W, strain HSL1, hits give low values
[40] = S. cerevisiae deletion strains, locus YKL193C, strain SDS22, hits give low values
[41] = S. cerevisiae deletion strains, locus YKL203C, strain TOR2, hits give low values
[42] = S. cerevisiae deletion strains, locus YLR113W, strain HOG1, hits give low values
[43] = S. cerevisiae deletion strains, locus YLR133W, strain CKI1, hits give low values
[44] = S. cerevisiae deletion strains, locus YLR403W, strain SFP1, hits give low values
[45] = S. cerevisiae deletion strains, locus YML070W, strain DAK1, hits give low values
[46] = S. cerevisiae deletion strains, locus YMR001C, strain CDC5, hits give low values
[47] = S. cerevisiae deletion strains, locus YMR205C, strain PFK2 (second series), hits give low values
[48] = S. cerevisiae deletion strains, locus YMR277W, strain FCP1, hits give low values
[49] = S. cerevisiae deletion strains, locus YNL006W, strain LST8, hits give low values
[50] = S. cerevisiae deletion strains, locus YNL020C, strain ARK1, hits give low values
[51] = S. cerevisiae deletion strains, locus YNL161W, strain CBK1, hits give low values
[52] = S. cerevisiae deletion strains, locus YNL183C, strain NPR1, hits give low values
[53] = S. cerevisiae deletion strains, locus YNL207W, strain RIO2, hits give low values
[54] = S. cerevisiae deletion strains, locus YNL222W, strain SSU72, hits give low values
[55] = S. cerevisiae deletion strains, locus YNL307C, strain MCK1 (second series), hits give low values
[56] = S. cerevisiae deletion strains, locus YOL078W, strain AVO1, hits give low values
[57] = S. cerevisiae deletion strains, locus YOL136C, strain PFK27, hits give low values
[58] = S. cerevisiae deletion strains, locus YOR061W, strain CKA2, hits give low values
[59] = S. cerevisiae deletion strains, locus YOR119C, strain RIO1, hits give low values
[60] = S. cerevisiae deletion strains, locus YOR231W, strain MKK1, hits give low values
[61] = S. cerevisiae deletion strains, locus YOR329C, strain SCD5, hits give low values
[62] = S. cerevisiae deletion strains, locus YPL031C, strain PHO85, hits give low values
[63] = S. cerevisiae deletion strains, locus YPL153C, strain RAD53, hits give low values
[64] = S. cerevisiae deletion strains, locus YPL204W, strain HRR25, hits give low values
[65] = S. cerevisiae deletion strains, locus YPL209C, strain IPL1, hits give low values
[66] = S. cerevisiae deletion strains, locus YPL256C, strain CLN2, hits give low values
[67] = S. cerevisiae deletion strains, locus YPR025C, strain CCL1, hits give low values
[68] = S. cerevisiae deletion strains, locus YPR106W, strain ISR1, hits give low values
[69] = S. cerevisiae deletion strains, locus YPR111W, strain DBF20, hits give low values
[70] = S. cerevisiae deletion strains, strain NNK1, hits give low values
[71] = S. cerevisiae deletion strains, strain TSCII, hits give low values

Measured: normalized growth

O=C1/C(=C/c2ccc(Cl)cc2)COc2ccc(F)cc21
active: [2] 0.305 | S. cerevisiae deletion strains, locus YLR039C, strain RIC1, hits give low values 0.472 | S. cerevisiae deletion strains, locus YLR085C, strain ARP6, hits give low values 0.431 | S. cerevisiae deletion strains, locus YLR262C, strain YPT6, hits give low values 0.528 | S. cerevisiae deletion strains, locus YNL298W, strain CLA4 (second series), hits give low values 0.83 | S. cerevisiae deletion strains, locus YNR030W, strain Alg12, hits give low values 0.829 | S. cerevisiae deletion strains, locus YPL241C, strain CIN2, hits give low values 0.704 | S. cerevisiae deletion strains, locus YPR135W, strain CTF4, hits give low values 0.405
inactive: S. cerevisiae deletion strains, locus YAL013W, strain DEP1, hits give low values 0.956 | S. cerevisiae deletion strains, locus YBR229C, strain ROT2, hits give low values 0.978 | [1] 1.01 | S. cerevisiae deletion strains, locus YDR150W, strain NUM1, hits give low values 1.01 | S. cerevisiae deletion strains, locus YEL061C, strain CIN8, hits give low values 0.934 | S. cerevisiae deletion strains, locus YGR078C, strain PAC10, hits give low values 0.972 | S. cerevisiae deletion strains, locus YGR229C, strain SMI1, hits give low values 0.951 | S. cerevisiae deletion strains, locus YHR087W, strain rtc3, hits give low values 0.96 | S. cerevisiae deletion strains, locus YJR043C, strain POL32, hits give low values 0.977 | S. cerevisiae deletion strains, locus YJR075W, strain HOC1, hits give low values 0.98 | S. cerevisiae deletion strains, locus YLR058C, strain SHM2 (second series), hits give low values 0.959 | S. cerevisiae deletion strains, locus YML094W, strain GIM5, hits give low values 0.941 | S. cerevisiae deletion strains, locus YMR219W, strain ESC1, hits give low values 0.963 | S. cerevisiae deletion strains, locus YMR263W, strain SAP30, hits give low values 0.942 | S. cerevisiae deletion strains, locus YNL153C, strain GIM3, hits give low values 0.986 | S. cerevisiae deletion strains, locus YNL322C, strain KRE1, hits give low values 0.959 | S. cerevisiae deletion strains, locus YPL055C, strain LGE1, hits give low values 0.963 | S. cerevisiae strains, strain wild type, hits give low values 0.967

O=C1/C(=C/c2cccs2)COc2ccccc21
active: [4] 0.899 | [1] 0.908 | [2] 0.778 | [30] 0.891 | [35] 0.603 | [42] 0.667 | [61] 0.9 | [65] 0.894 | [66] 0.802
inactive: [3] 0.903 | [5] 0.913 | [6] 0.899 | [7] 0.908 | [8] 0.911 | [9] 0.9 | [10] 0.901 | [11] 0.902 | [12] 0.793 | [13] 0.93 | [14] 0.88 | [15] 0.901 | [16] 0.779 | [17] 0.73 | [18] 0.765 | [19] 0.901 | [20] 0.897 | [21] 0.906 | [22] 0.884 | [23] 0.901 | [24] 0.766 | [25] 0.767 | [26] 0.684 | [27] 0.871 | [28] 0.735 | [29] 0.783 | [31] 0.832 | [32] 0.873 | [33] 0.789 | [34] 0.9 | [36] 0.762 | [37] 0.873 | [38] 0.831 | [39] 0.829 | [40] 0.901 | [41] 0.853 | [43] 0.86 | [44] 0.796 | [45] 0.802 | [46] 0.895 | [47] 0.831 | [48] 0.909 | [49] 0.916 | [50] 0.839 | [51] 0.906 | [52] 0.763 | [53] 0.9 | [54] 0.91 | [55] 0.803 | [56] 0.906 | [57] 0.816 | [58] 0.813 | [59] 0.833 | [60] 0.82 | [62] 0.756 | [63] 0.777 | [64] 0.786 | [67] 0.911 | [68] 0.901 | [69] 0.907 | [70] 0.906 | [71] 0.895

O=C1/C(=C/c2ccc(C(F)(F)F)cc2)COc2ccccc21
inactive: [3] 0.937 | [4] 0.924 | [5] 0.92 | [6] 0.924 | [7] 0.926 | [8] 0.926 | [9] 0.925 | [1] 0.946 | [10] 0.923 | [11] 0.934 | [12] 0.936 | [13] 0.931 | [14] 0.931 | [15] 0.925 | [16] 0.914 | [17] 0.886 | [18] 0.913 | [19] 0.926 | [20] 0.927 | [21] 0.93 | [22] 0.953 | [23] 0.961 | [24] 0.894 | [25] 0.953 | [26] 0.719 | [27] 0.888 | [28] 0.85 | [29] 0.784 | [30] 0.917 | [31] 0.901 | [32] 0.896 | [33] 0.92 | [34] 0.929 | [35] 0.976 | [36] 0.817 | [37] 0.897 | [38] 0.938 | [39] 0.906 | [40] 0.93 | [41] 0.921 | [43] 0.916 | [44] 0.846 | [45] 0.922 | [46] 0.918 | [47] 0.889 | [48] 0.933 | [49] 0.948 | [50] 0.881 | [51] 0.936 | [52] 0.88 | [53] 0.925 | [54] 0.938 | [55] 0.861 | [56] 0.931 | [57] 0.913 | [58] 0.879 | [59] 0.868 | [60] 0.916 | [61] 0.931 | [62] 0.897 | [63] 0.93 | [64] 0.921 | [65] 0.932 | [67] 0.925 | [68] 0.959 | [69] 0.946 | [70] 0.91 | [71] 0.932
active: [2] 0.824 | [42] 0.823 | [66] 0.852
